A short description of assay [1]: CCTE_Mundy_HCI_Cortical_Synap_Neur_Matur_CellBodySpotCount: CCTE's Synaptogenesis and Neurite Maturation Assay in rat cortical cells for Cell Body Spot Count, Mundy Lab (AID 2284223). The essentials:
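Chemicals were applied to AraC-treated rat primary cortical cells at DIV 7 and measured at DIV 12. Fixed cells were labelled for MAP2, synaptophysin and nuclei, and high-content imaging gave cell body synaptophysin spot counts per neuron relative to DMSO.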

Assay [2] is described as follows: CCTE_Mundy_HCI_hNP1_Pro_ResponderAvgInten: CCTE's Proliferation Assay in human neuroprogenitor cells, Mundy Lab (AID 2284224; active means hit-call score of the fitted dose curve at least 0.9, where 1 is the maximum). An outline of the steps: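 Proliferation read as average intensity of BrdU-positive cells, imaged at 26.25 h post-dosing: chemical exposure started after 40–44 h culture, BrdU during final 4 h, paraformaldehyde fixation. Positive-direction fit relative to DMSO.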

Assay [3] can be described thus: CCTE_Mundy_HCI_Cortical_NOG_BPCount: CCTE's Neurite Outgrowth Assay in rat cortical cells for Branch Point Count, Mundy Lab (AID 2284237).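 On AC50: branch points counted about two days after chemical exposure.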 An outline of the steps:
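Measured 50.33 h after dosing, this morphology endpoint uses rat primary cortical cultures labelled for betaIII-tubulin. Branch points are quantified by high-content imaging, with DMSO as negative control and baseline.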

The nature of assay [4]: CCTE_Mundy_HCI_hNP1_Casp3_7: CCTE's Caspase-Glo 3/7 Assay in human neuroprogenitor cells for Apoptosis, Mundy Lab (AID 2284240). An outline of the steps: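 Luminescent caspase-3/7 readout, 26.5 h post-dose, in human neural progenitor cells from WA09 embryonic stem cells. Cells grew 40–44 h at 37 °C, 5% CO2 before chemical addition. Activity analysed as signal increase over DMSO baseline.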

The nature of assay [5]: CCTE_Mundy_HCI_hNP1_CellTiter: CCTE's Cell Titer-Glo 2 Assay in human neuroprogenitor cells for Viability, Mundy Lab (AID 2284241; active means hit-call score of the fitted dose curve at least 0.9, where 1 is the maximum;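 further: a hit is a drop in ATP luminescence versus DMSO meaning reduced viability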). An outline of the steps: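 Viability read as luminescent ATP content (CellTiter-Glo, 30 min room temperature) twenty-four hours after dosing, relative to DMSO. Cells: WA09-derived hNP1 neuroprogenitors on poly-L-ornithine/laminin, plated 40 to 44 hours before chemical.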
Background: ATP-based viability assays read luminescence as a measure of living cells.

Assay [6] can be described thus: UKN2_HCS_IMR90_cell_viability: Viability Assessment in the University of Konstanz (UKN) Leist Lab Neural Crest Cell Migration Assay in human induced IMR90 Pluripotent Stem Cells (UKN2) (AID 2284233).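 Further: cells exposed to compound for 24 h after a 24 h migration phase.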 The essentials: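 Viability read as calcein-AM fluorescence by high-content imaging, Hoechst co-stain, 30 min. Human iPSC (IMR90) neural crest cells had migrated 24 h into stopper-defined gaps before 24 h chemical exposure. Fitted bidirectionally relative to DMSO.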

A short description of assay [7]: CCTE_Mundy_HCI_Cortical_NOG_NeuronCount: CCTE's Neurite Outgrowth Assay in rat cortical cells for Neuron Count, Mundy Lab (AID 2284236; active means hit-call score of the fitted dose curve at least 0.9, where 1 is the maximum;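 further: neurons counted by imaging betaIII-tubulin and Hoechst stained cortical cells; cells exposed to compound for about 48 hours before fixation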). The essentials:
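Read-out: neuron number by high-content imaging of betaIII-tubulin (Alexa Fluor-488) and Hoechst-labelled rat primary cortical cells.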

Assay [8] can be described thus: BSK_BT_PBMCCytotoxicity: PBMC Cytotoxicity Assessment in the BioMAP Diversity Plus: BT Assay (AID 2284225).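 Further: PBMC viability measured by Alamar Blue dye reduction fluorescence.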 The conditions noted are these: primary human B cells with PBMC. An outline of the steps: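 Viability by Alamar Blue reduction (6 h, ex/em 546/580 nm) after 90 h culture of SEB/TSST-1-activated PBMC (20 ng/mL each) given compound 1 h before activation. DMSO served as baseline for curve fitting.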

Read-out in assay [9]: Secreted IgG (sIgG), gene 3500
The assay is described as follows: BSK_BT_sIgG: BioMAP Diversity Plus: BT Assay for Secreted IgG (sIgG) Biomarker Activity (AID 2284226). The following applies: primary human B cells with PBMC. The essentials: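 ELISA quantitation of secreted IgG from human B cells co-cultured with PBMC, sampled 24 h post-dosing. Values fitted relative to DMSO vehicle as baseline, positive fitting direction.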

A short description of assay [10]: BSK_BT_Bcell_Proliferation: Viability Assessment in the BioMAP Diversity Plus: BT Assay for B cell Proliferation (AID 2284227). The following applies: primary human B cells with PBMC. The essentials:
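Human B cell/PBMC co-culture; test chemical added; 72 h; TCA fix (10%), 0.1% SRB stain, A560 for total protein as a proliferation read-out; positive-direction fit vs DMSO baseline.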

Read-out in assay [11]: Interleukin 6 (IL6), IL6 (gene 3569)
The experiment in a line: BSK_BT_xIL6: BioMAP Diversity Plus: BT Assay for Interleukin 6 (IL6) Biomarker Activity (AID 2284228). The following applies: primary human B cells with PBMC. The essentials: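 IL-6 secretion measured (Luminex xMAP) in human primary B cell + PBMC co-culture at 24 h of chemical exposure; DMSO served as negative control and activity baseline, with curves fitted for increase.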

Read-out in assay [12]: Interleukin 17A (IL17A), IL17A (gene 3605)
The experiment in a line: BSK_BT_xIL17A: BioMAP Diversity Plus: BT Assay for Interleukin 17A (IL17A) Biomarker Activity (AID 2284229). The conditions noted are these: primary human B cells with PBMC. An outline of the steps: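 Human primary B cells plus PBMC, treated 24 h with chemicals; supernatant IL-17A quantified on Luminex xMAP beads. Gain of signal over DMSO control scored as activity.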

Read-out in assay [13]: Tumor necrosis factor (Homo sapiens) (UniProt P01375)
The experiment in a line: BSK_BT_xTNFa: BioMAP Diversity Plus: BT Assay for Tumor necrosis factor alpha (TNF-alpha) Biomarker Activity (AID 2284230). The conditions noted are these: primary human B cells with PBMC. An outline of the steps: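 Read-out: Luminex xMAP quantitation of secreted TNF-alpha from a B cell/PBMC co-culture 24 h after compound addition. Signal analysed relative to DMSO vehicle, positive fitting direction.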

Read-out in assay [14]: Vascular cell adhesion molecule 1 (VCAM1), VCAM1 (gene 7412)
The experiment in a line: BSK_MyoF_VCAM1: BioMAP Diversity Plus: MyoF Assay for Vascular cell adhesion molecule 1 (VCAM1) Biomarker Activity (AID 2284231). The following applies: primary human lung fibroblasts. An outline of the steps: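 VCAM-1 levels, lung fibroblasts, ELISA, 24 h exposure, increase scored relative to DMSO.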

Read-out in assay [15]: Collagen I, COL1A1 (gene 1277)
The experiment in a line: BSK_MyoF_CollagenI: BioMAP Diversity Plus: MyoF Assay for Collagen I Biomarker Activity (AID 2284238). The conditions noted are these: primary human lung fibroblasts. An outline of the steps:
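Measured by ELISA: Collagen I from human lung fibroblasts 24 h after compound addition, analysed for signal gain with DMSO as baseline; overt toxicity read from SRB staining of parallel cultures at the same time.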

Read-out in assay [16]: Collagen III, COL3A1 (gene 1281)
The assay is described as follows: BSK_MyoF_CollagenIII: BioMAP Diversity Plus: MyoF Assay for Collagen III Biomarker Activity (AID 2284239). The following applies: primary human lung fibroblasts. An outline of the steps:
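Multiplexed cell assay in lung fibroblasts, harvested at 24 h post-dose. Collagen III detected by ELISA, with positive-direction fitting relative to DMSO vehicle.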

Read-out in assay [17]: Interleukin 17F (IL17F), IL17F (gene 112744)
The experiment in a line: BSK_BT_xIL17F: BioMAP Diversity Plus: BT Assay for Interleukin 17F (IL17F) Biomarker Activity (AID 2284243). The following applies: primary human B cells with PBMC. An outline of the steps:
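Luminex readout of IL-17F secretion, 24 h; cells: human B cells with PBMC; positive-direction analysis, DMSO control.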

Assay [18] is described as follows: TAMU_HCS_1.5hr_SingleDonor1434_Cytotoxicity: Cytotoxicity Assessment using High-content Screening (HCS) Fluorescent Imaging for the Texas A&M University (TAMU) 1.5-hr Human Induced Pluripotent Stem Cell (iPSC)-derived Cardiotoxicity Assay (AID 2284234; active means hit-call score of the fitted dose curve at least 0.9, where 1 is the maximum). An outline of the steps:
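Nuclear counts from Hoechst 33342 imaging define cytotoxicity here, with EC10 (10% cell-count loss relative to DMSO) as point of departure. iPSC cardiomyocytes received 0.2-100 uM test chemical in 0.5% DMSO for 1.5 h at 37 C.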

Assay [19] can be described thus: TAMU_PeakParms_SingleDonor1434_QT: Texas A&M University (TAMU) 1.5-hr Human Induced Pluripotent Stem Cell (iPSC)-derived Cardiomyocytes Calcium (Ca+2) Flux Assay for Cardiotoxicity: QT (decay-rise ratio) (AID 2284235; active means hit-call score of the fitted dose curve at least 0.9, where 1 is the maximum). An outline of the steps: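 Decay/rise ratio of calcium-flux fluorescence scored after 90 min exposure (37C) of donor 1434 iPSC cardiomyocytes to 0.2–100 uM (0.5% DMSO). Beat-cessation and severe-notch points removed; POD is EC05, a 5% rise over DMSO.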

Values joined by “and” are separate entries in the source; they are usually repeats but may differ in a detail not shown here. Equal entries are not always repeated. Records with an inconclusive call do not appear. Active and inactive are the calls of the source. How the source made its calls, unless noted: active means hit-call score of the fitted dose curve at least 0.9, where 1 is the maximum; inactive means score below 0.9.

Chain of Tumor necrosis factor (Homo sapiens) (P01375 whole entry, looked up): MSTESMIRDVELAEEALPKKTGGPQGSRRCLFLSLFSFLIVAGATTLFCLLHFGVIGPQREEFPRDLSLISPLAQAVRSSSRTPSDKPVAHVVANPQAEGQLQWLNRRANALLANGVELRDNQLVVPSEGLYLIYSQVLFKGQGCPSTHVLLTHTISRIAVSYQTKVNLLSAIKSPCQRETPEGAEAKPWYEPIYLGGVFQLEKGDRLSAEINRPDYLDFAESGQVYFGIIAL

For orientation: AC50 means the concentration at which the activity in the assay is half-maximal. As for `C=CCC1=C(C)[C@@H](OC(=O)[C@@H]2[C@@H](C=C(C)C)C2(C)C)CC1=O`, the figures for the AC50 in assay [1] and in assay [5] were 21.8 µM (active) and 7.56 µM (active), respectively. The outcome in [2], in [3] and in assay [4] was inactive.
In the case of `CCCCOC(=O)c1ccccc1C(=O)OCCCC`, the AC50 in assay [1] is 89.5 µM (active). Further, the molecule was called inactive in assay [6], in assay [7], in assay [3] and in assay [4].
As for `CCOc1cc(Oc2ccc(C(F)(F)F)cc2Cl)ccc1[N+](=O)[O-]`, the half-maximal activity concentration (AC50) in assay [1] was 14.3 µM (active); in [2], 10.9 µM (active); in assay [4] it was 52.1 µM (active); in assay [5], 18.9 µM (active). Also, the molecule was called inactive in assay [6].
Take `CCCCC(CC)COC(=O)c1ccccc1C(=O)OCC(CC)CCCC` (stereo not drawn): the concentration at half-maximal activity (AC50) in assay [1] is 8.27 µM (active) and 7.64 µM (active); in assay [2], 9.27 µM (active) and 3.62 µM (active); in assay [4] it was 16.6 µM (active) and 11.1 µM (active); in assay [5] it was 9.22 µM (active). In addition, in assay [6], the call was inactive.
Take `COc1cnc(OC)n2nc(NS(=O)(=O)c3c(OCC(F)F)cccc3C(F)(F)F)nc12`: the outcome in assay [8], in [9], in assay [10], in assay [11], in assay [12] and in assay [13] was inactive. Moreover, the outcome in assay [14], in assay [15], in assay [16] and in assay [17] was inactive.
For `Cc1ccc(-c2c(Cl)nc(C#N)n2S(=O)(=O)N(C)C)cc1`, the AC50 in assay [1] is 87.8 µM (active); in assay [2], 50 µM (active); in assay [6] it was 0.564 µM (active); in assay [7], 50 µM (active); in assay [3], 78 µM (active); in assay [4] it was 89.9 µM (active). The AC50 in assay [5] is 85.4 µM (active).
With `CCCCNC(=O)OCC#CI`, the AC50 in [18] is 4.75 µM (active). Further, the result in assay [19] was inactive.
`CN(C)C(=S)SSC(=S)N(C)C`: the concentration at half-maximal activity (AC50) in assay [1] is 0.0783 µM (active); in assay [2], 0.0771 µM (active); in assay [6], 7.92 µM (active); in assay [7], 0.0469 µM (active); in assay [3], 0.055 µM (active); in assay [4] it was 87.3 µM (active). Further, the AC50 in [5] is 9.92 µM (active).
For `CC(C)(C)c1ccc(CSc2cnn(C(C)(C)C)c(=O)c2Cl)cc1`, the AC50 is 0.00106 µM (active) in assay [1]; 4.85 µM (active) in assay [2]; 0.0982 µM (active) in assay [7]; 0.00299 µM (active) in assay [3]; 9.49 µM (active) in assay [4]; 11.5 µM (active) in [5]. Further, the result in [6] was inactive.
